From PubChem BioAssay (NCI)
This is part of a sample that, as a whole, favours compounds with a hit. Of some 83,000 tested, about 20% had one in any assay.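 The test compound was applied at a single concentration to cells in 96-well plates for 48 hours, and percent growth was recorded.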 Values without a mark were called inactive. Activity calls are given as the source filed them. Rule for the calls: active = growth percent below 10; inactive = the rest.

Experiments:
Assay in all cases: NCI-60 one-dose screen, 48 h (100 = growth as untreated, 0 = no growth, -100 = all killed)
Details in all cases: 10 µM unless noted
NCI-H23 lung = tested on: NCI-H23 lung
NCI-H226 lung = tested on: NCI-H226 lung
NCI-H322M lung = tested on: NCI-H322M lung
HOP-62 NSCLC = tested on: HOP-62 NSCLC
NCI-H460 lung = tested on: NCI-H460 lung
HOP-92 NSCLC = tested on: HOP-92 NSCLC
NCI-H522 lung = tested on: NCI-H522 lung
A549/ATCC NSCLC = tested on: A549/ATCC NSCLC
786-0 renal = tested on: 786-0 renal
COLO 205 colon = tested on: COLO 205 colon

SMILES	growth (NCI-H23 lung) [%]	growth (NCI-H226 lung)	growth (NCI-H322M lung) [%]	growth (HOP-62 NSCLC)	growth (NCI-H460 lung)	growth (HOP-92 NSCLC)	growth (NCI-H522 lung)	growth (A549/ATCC NSCLC)	growth (786-0 renal)	growth (COLO 205 colon)
CCN(CC)CCn1c(=O)c2cc(OC)c(OC)cc2c2ccc3cc4c(cc3c21)OCO4	19.5	1.83% (active)	41	21.9%	6.21% (active)	52.6%	34.9%	39.4%	11.4%	30.2%
O=C1c2ccccc2C(=O)c2c([N+](=O)[O-])ccc(Cl)c21	89.3	102%	99.7	111%	101%	76.5%	59.2%	93.7%	96.6%	116%
CC1(C)CC[C@]2(C(=O)O)CC[C@]3(C)C(=CC[C@@H]4[C@@]5(C)Cc6c([nH]c7ccccc67)C(C)(C)[C@@H]5CC[C@]43C)[C@@H]2C1	32.8	48.9%	27.3	28.2%	16.7%	60.3%	31.5%	17.8%	37.7%	-15.5% (active)
COc1cc(/C=N/O)nc(-c2ccccn2)c1	19.9	11.7%	23.9	23.9%	5.13% (active)	54.4%	7.77% (active)	14.8%	17.5%	10.7%
O=C(/C=C/c1ccc[nH]1)c1ccc(-n2ccc(C(F)(F)F)n2)c(F)c1	88.7	84%	85.1	103%	100%	92.4%	69.5%	87.4%	91.8%	119%
Cc1ccc(/C=N/NC(=O)CSc2nc3ccccc3c(=O)n2Cc2ccc(S(N)(=O)=O)cc2)cc1	91.5	84.6%	102	85.7%	98.5%	109%	42.5%	85.9%	99.3%	105%
CCC(=O)Oc1ccc(/C(=C(\C)c2ccccc2)c2ccc(OCCN3CCCCC3)cc2)cc1	75.1	82.9%	82	76%	72%	86.5%	74.4%	71.1%	67.3%	32.7%
COc1cc2oc(-c3cccc(C(=O)Nc4ccc(Br)cc4)c3)cc(=O)c2c(OC)c1OC	77.7	10.7%	62.4	58%	36.2%	50.9%	60.9%	52.3%	67.4%	54.4%
Cc1ccc(NC(=O)Cc2ccc(/C=C/C(=O)c3ncc[nH]3)cc2)cc1	41.6	89.7%	63.9	43.4%	7.31% (active)	82%	43.6%	62.1%	29.7%	49.2%
CCc1ccc(CNc2ccc(N3CCOCC3)c(C(=O)O)c2)cc1	95.2	109%	102	90.2%	130%	105%	83.3%	99%	98.9%	101%
COc1cc(/C=N/NC(=O)c2cnn3c2NC(c2ccccc2)C3)ccc1OCc1ccccc1 (stereo not given)	32.8	40.2%	28.6	-1.18% (active)	-54% (active)	7.9% (active)	19.1%	-29.8% (active)	0.422% (active)	-2.34% (active)
NS(=O)(=O)c1ccc(CCN2C(=O)C=CC2=O)cc1	94.6	101%	97.3	97.1%	115%	108%	84.6%	104%	106%	123%
Cc1ccc(C(=O)/C(=C\c2ccc([N+](=O)[O-])cc2)S(=O)Cc2ccc(F)cc2)cc1 (stereo not given)	31.6	41.5%	72.6	21.5%	15%	27.2%	-12% (active)	73.2%	-66.1% (active)	2.86% (active)
